Measurements: PubChem BioAssay AID1159580 (chemical genetic matrix, 2015)
Where “and” joins values, the source holds several entries; their conditions need not be identical. Identical values can stand only once. Screen size: about 5,500 compounds; about 2,000 (36%) were called active. Another 18% or so got no clear call; they are omitted. Rule as the data show it: active = normalized growth mostly below about 0.91 (no sharp cut-off); inconclusive = no clear call, values can overlap the other calls; inactive = mostly above about 0.92. The list shows a part of the results.

Assay: chemical genetic growth profiling, strain panel (AID 1159580);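 also: tested at 20 µM; growth read once vehicle control cultures reached saturation at 30 °C; 1 = growth at the plate median or of vehicle wells; lower values mean less growth of the strain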
Details: S. cerevisiae deletion strains, growth OD

Measured: normalized growth

O=c1c(O)c(-c2ccccc2)oc2ccc3occc3c12
0.72 (active) and 0.968 (inactive): locus YHR030C, strain SLT2, stronger effect = lower value
active: locus YAL026C, strain drs2, stronger effect = lower value 0.808 | locus YAL030W, strain snc1, stronger effect = lower value 0.902 | locus YBL061C, strain skt5, stronger effect = lower value 0.811 | locus YBR009C, strain hhf1, stronger effect = lower value 0.627 | locus YBR023C, strain chs3, stronger effect = lower value 0.71 | locus YBR231C, strain swc5, stronger effect = lower value 0.799 | locus YBR279W, strain paf1, stronger effect = lower value 0.796 | locus YCL011C, strain gbp2, stronger effect = lower value 0.814 | locus YCL016C, strain dcc1, stronger effect = lower value 0.766 | locus YCL029C, strain bik1, stronger effect = lower value 0.749 | locus YCL061C, strain MRC1, stronger effect = lower value 0.801 | locus YCL069W, strain vba3, stronger effect = lower value 0.662 | locus YDL035C, strain GPR1, stronger effect = lower value 0.849 | locus YDL040C, strain nat1, stronger effect = lower value 0.93 | locus YDL074C, strain BRE1, stronger effect = lower value 0.671 | locus YDL101C, strain DUN1, stronger effect = lower value 0.858 | locus YDL192W, strain arf1, stronger effect = lower value 0.731 | locus YDR101C, strain arx1, stronger effect = lower value 0.765 | locus YDR137W, strain rgp1, stronger effect = lower value 0.798 | locus YDR159W, strain sac3, stronger effect = lower value 0.742 | locus YDR162C, strain NBP2, stronger effect = lower value 0.782 | locus YDR195W, strain ref2 1.23 [resistant] | locus YDR297W, strain sur2, stronger effect = lower value 0.849 | locus YDR318W, strain mcm21, stronger effect = lower value 0.799 | locus YDR335W, strain msn5, stronger effect = lower value 0.773 | locus YDR388W, stronger effect = lower value 0.847 | locus YDR392W, strain spt3, stronger effect = lower value 0.172 | locus YDR502C, strain sam2, stronger effect = lower value 0.783 | locus YEL003W, strain gim4, stronger effect = lower value 0.814 | locus YEL037C, strain rad23, stronger effect = lower value 0.86 | locus YEL061C, strain CIN8 (second series), stronger effect = lower value 0.71 | locus YER015W, strain faa2, stronger effect = lower value 0.829 | locus YER016W, strain bim1, stronger effect = lower value 0.92 | locus YER110C, stronger effect = lower value 0.767 | locus YER111C, strain swi4, stronger effect = lower value 0.793 | locus YER155C, strain BEM2 (second series), stronger effect = lower value 0.25 | locus YER155C, strain BEM2, stronger effect = lower value 0.807 | locus YER167W, strain BCK2, stronger effect = lower value 0.9 | locus YGL078C, strain dbp3, stronger effect = lower value 0.884 | locus YGL086W, strain mad1, stronger effect = lower value 0.764 | locus YGL173C, strain kem1, stronger effect = lower value 0.833 | locus YGL227W, strain vid30, stronger effect = lower value 0.888 | locus YGL240W, strain doc1, stronger effect = lower value 0.566 | locus YGL248W, strain PDE1, stronger effect = lower value 0.801 | locus YGL253W, strain hxk2, stronger effect = lower value 0.501 | locus YGR135W, strain pre9, stronger effect = lower value 0.713 | locus YGR229C, strain SMI1, stronger effect = lower value 0.416 | locus YGR252W, strain gcn5, stronger effect = lower value 0.593 | locus YHR079C, strain IRE1 (second series), stronger effect = lower value 0.873 | locus YHR094C, strain hxt1, stronger effect = lower value 0.904 | locus YHR142W, strain chs7, stronger effect = lower value 0.367 | locus YHR200W, strain rpn10, stronger effect = lower value 0.798 | locus YIL066C, strain RNR3, stronger effect = lower value 0.833 | locus YIL125W, strain kgd1, stronger effect = lower value 0.886 | locus YIR030C, strain dcg1, stronger effect = lower value 0.794 | locus YJL092W, strain hpr5, stronger effect = lower value 0.879 | locus YJL095W, strain BCK1 (second series), stronger effect = lower value 0.562 | locus YJL129C, strain trk1, stronger effect = lower value 0.852 | locus YJL164C, strain tpk1, stronger effect = lower value 0.781 | locus YJL166W, strain qcr8, stronger effect = lower value 0.74 | locus YJL168C, strain set2, stronger effect = lower value 0.925 | locus YJL187C, strain SWE1 (second series), stronger effect = lower value 0.847 | locus YJR043C, strain POL32, stronger effect = lower value 0.64
0.437 (active) and 0.978 (inactive): locus YJL095W, strain BCK1, stronger effect = lower value
inactive: locus YAL013W, strain DEP1, stronger effect = lower value 0.925 | locus YAL021C, strain ccr4, stronger effect = lower value 0.987 | locus YBR021W, strain FUR4, stronger effect = lower value 0.889 | locus YBR171W, strain sec66, stronger effect = lower value 0.962 | locus YBR229C, strain ROT2, stronger effect = lower value 0.955 | locus YCR088W, strain abp1, stronger effect = lower value 0.93 | locus YDL005C, strain med2, stronger effect = lower value 0.951 | locus YDL185W, strain tfp1, stronger effect = lower value 0.938 | locus YDR001C, strain nth1, stronger effect = lower value 0.956 | locus YDR069C, strain doa4, stronger effect = lower value 0.941 | locus YDR150W, strain NUM1, stronger effect = lower value 0.954 | locus YDR334W, strain swr1, stronger effect = lower value 0.913 | locus YEL061C, strain CIN8, stronger effect = lower value 0.93 | locus YFR010W, strain ubp6, stronger effect = lower value 0.926 | locus YGL167C, strain pmr1, stronger effect = lower value 0.919 | locus YHR013C, strain ard1, stronger effect = lower value 0.921 | locus YHR027C, strain rpn1, stronger effect = lower value 0.937 | locus YHR079C, strain IRE1, stronger effect = lower value 0.956 | locus YIL073C, strain SPO22, stronger effect = lower value 0.733 | locus YJL115W, strain asf1, stronger effect = lower value 0.943 | locus YJL134W, strain LCB3, stronger effect = lower value 0.956 | locus YJL154C, strain vps35, stronger effect = lower value 0.939 | locus YJR066W, strain TOR1, stronger effect = lower value 0.883
